We go through five compounds from PubChem BioAssay.

Calls of active or inactive are those of the source.

Test [1] has as its system Wnt5a (protein binding on small-molecule microarray). As to the kind of experiment: small molecules binding Wnt5a protein – biophysical, small-molecule microarray, 635/667 nm fluorescence, primary screen (AID 1142).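 Also: fluorescence read at 667 nm with signal to noise per printed feature.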 As to conditions: 635 nm fluorescence, higher = more signal.
Test [2] can be described thus: ATP-based viability of Huh7 replicon cells – cell-based, CellTiter-Glo luminescence, basal, 48 h, cytotoxicity control for HCV replication inhibitor project, primary screen (AID 1143).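 Also: Huh7 hepatoma cells carrying a hepatitis C replication reporter with no stimulus; test concentration not given here.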 As to conditions: higher = more signal, called active from +8 up or from −8 down. A general note: In antiviral work, replicon cells carry a viral genome segment that copies itself.
Test [3] in a line: basal CRE-LacZ reporter activity in PC12 – cell-based, unstimulated, primary screen (AID 1145). As to conditions: no forskolin, luminescence, 4.5 h, higher = more signal, called active from +8 up or from −8 down.
The nature of test [4]: forskolin-driven CRE-LacZ activity in PC12 – cell-based, CRE-LacZ reporter, forskolin-stimulated, primary screen (AID 1146).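 Also: PC12 cells with 6xCRE LacZ reporter stimulated by forskolin 10 µM; beta-galactosidase reporter signal reflecting CREB driven transcription.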 As to conditions: luminescence, 4.5 h, higher = more signal, called active from +8 up or from −8 down.
In test [5] the target is Streptavidin (Streptomyces avidinii) (UniProt P22629). The test can be described thus: compounds binding control protein streptavidin – biophysical, small-molecule microarray, 635/667 nm fluorescence, artefact control for SMM compound annotation, primary screen (AID 1147).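 Also: signal reflects streptavidin binding to arrayed compounds as a control protein.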 As to conditions: higher = more signal.
Test [6] is described as follows: probe aInhba binding on compound microarray – biochemical, small-molecule microarray, 635/667 nm fluorescence, primary screen (AID 1148).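 Also: score merges 667nm spot fluorescence with signal-to-noise for antibody binding to printed compounds.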 As to conditions: higher = more signal.
Test [7] deals with Torsin-1A (Homo sapiens) (UniProt O14656). As to the kind of experiment: TOR1A wild-type binding on microarray – cell lysate, small-molecule microarray, lysate, 635/667 nm, primary screen (AID 1149). As to conditions: COS7 hTOR1A-WT lysate, 635 nm fluorescence, higher = more signal.
For test [8] the target is unchanged. As to the kind of experiment: torsin A mutant lysate binding on microarrays – cell lysate, small-molecule microarray, COS7 lysate, 635/667 nm fluorescence, primary screen (AID 1150).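 Also: score pools 667 nm emission and signal to noise measuring lysate protein binding.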 The note with it: COS7 hTOR1A mutant lysate, 635 nm fluorescence, higher = more signal.
Test [9] relates to Sonic hedgehog protein (Shh). The test can be described thus: Sonic hedgehog microarray binding compounds – biochemical, small-molecule microarray, 635/667 nm fluorescence, primary screen (AID 1151).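 Also: Shh protein binding to compounds spotted on small-molecule microarray slides; score combines spot fluorescence intensity with signal-to-noise across triplicate slides.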 As to conditions: 635 nm fluorescence, higher = more signal.
The nature of test [10]: optical density shifts of acrAB sulA E. coli – strain DRC41, OD650, 48 h, E. coli filamentation inducer project, primary screen (AID 1152).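 Also: E. coli MC1000 strain DRC41 lacking acrAB efflux pump and sulA.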 As to conditions: higher = more signal, called active from +8 up or from −8 down.
The nature of test [11]: probe aLefty1 binding on compound microarray – biochemical, small-molecule microarray, 635/667 nm fluorescence, primary screen (AID 1153).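 Also: score merges spot fluorescence with signal-to-noise ratio from the scanned slide images.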 The note with it: higher = more signal.
Test [12] can be described thus: plasmodial surface anion channel blockers, osmotic lysis – cell-based, P. falciparum Indochina, OD700, 1 h, primary screen (AID 1154). As to conditions: P. falciparum Indochina infected RBC osmotic lysis, higher = more signal, called active from +8 up or from −8 down.
A short description of test [13]: plasmodial surface anion channel blockers, osmotic lysis – cell-based, P. falciparum Indochina, OD700, 2 h, primary screen (AID 1155).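 Also: lysis reports solute entry through the parasite surface anion channel PSAC.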 The note with it: P. falciparum Indochina infected erythrocytes, higher = more signal, called active from +8 up or from −8 down.
Test [14] can be described thus: changes in parasitized red cell lysis, either direction – P. falciparum Indochina, OD700, 3 h, PSAC antagonist project, primary screen (AID 1156). The note with it: P. falciparum-infected erythrocytes, osmotic lysis, higher = more signal, called active from +8 up or from −8 down.
A short description of test [15]: plasmodial surface anion channel blockers, osmotic lysis – cell-based, P. falciparum Indochina, OD700, 18 h, primary screen (AID 1157). The note with it: P. falciparum Indochina infected erythrocytes, osmotic lysis OD700, 18 h; higher = more signal, called active from +8 up or from −8 down.
Test [16] in a line: S6 kinase pathway phospho-S6 level changes – cell-based, A549, cytoblot, luminescence, serum-stimulated, primary screen (AID 1158).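 Also: serum-stimulated A549 lung adenocarcinoma cells; signal is phosphorylated S6 detected by cytoblot immunostaining with HRP secondary.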 The note with it: 5 h, higher = more signal.
Test [17] addresses NADPH oxidase 2 (Homo sapiens) (UniProt P04839). The test can be described thus: compounds shifting NOX2 Amplex Red fluorescence – cell-based, HEK293-NOX2, PMA-stimulated, NOX inhibitor project, primary screen (AID 1159). Also: test concentration not given here. As to conditions: 45 min, higher = more signal, called active from +8 up or from −8 down.
Test [18] concerns the target NADPH oxidase 4 (Homo sapiens) (UniProt Q9NPH5). The test can be described thus: compounds shifting NOX4 Amplex Red fluorescence – cell-based, HEK293-NOX4, tetracycline-induced, NOX inhibitor project, primary screen (AID 1160). The note with it: HEK293-NOX4, Amplex Red H2O2 fluorescence, 45 min; higher = more signal, called active from +8 up or from −8 down.
In test [19] the target is NADPH oxidase 5 (Homo sapiens) (UniProt Q96PH1). As to the kind of experiment: compounds shifting NOX5 Amplex Red fluorescence – cell-based, HEK293-NOX5, NOX inhibitor project, primary screen (AID 1161). The note with it: HEK293-NOX5, ionomycin, 45 min, higher = more signal.
NADPH oxidase 5 (Homo sapiens), sequence (Q96PH1 whole entry, looked up): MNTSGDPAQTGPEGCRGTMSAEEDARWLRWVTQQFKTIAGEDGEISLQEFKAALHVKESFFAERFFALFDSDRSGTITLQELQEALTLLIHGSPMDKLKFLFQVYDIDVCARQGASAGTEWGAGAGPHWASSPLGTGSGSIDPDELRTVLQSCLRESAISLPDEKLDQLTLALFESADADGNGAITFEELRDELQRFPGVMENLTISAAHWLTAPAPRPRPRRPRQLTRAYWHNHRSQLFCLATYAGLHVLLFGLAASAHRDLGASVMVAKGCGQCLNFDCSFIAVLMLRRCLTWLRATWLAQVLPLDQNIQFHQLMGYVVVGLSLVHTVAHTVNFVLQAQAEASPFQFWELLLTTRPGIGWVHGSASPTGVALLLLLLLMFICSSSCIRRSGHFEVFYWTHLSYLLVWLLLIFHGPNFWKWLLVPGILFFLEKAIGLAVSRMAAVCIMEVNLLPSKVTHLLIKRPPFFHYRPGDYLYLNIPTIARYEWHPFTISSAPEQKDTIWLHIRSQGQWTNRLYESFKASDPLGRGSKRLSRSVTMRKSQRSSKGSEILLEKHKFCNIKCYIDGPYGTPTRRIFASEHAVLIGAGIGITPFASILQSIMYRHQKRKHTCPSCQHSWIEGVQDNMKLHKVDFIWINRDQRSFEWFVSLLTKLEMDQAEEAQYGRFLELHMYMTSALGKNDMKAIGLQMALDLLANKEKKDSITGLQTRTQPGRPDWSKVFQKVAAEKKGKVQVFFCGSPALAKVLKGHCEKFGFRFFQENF

NADPH oxidase 4 (Homo sapiens), sequence (Q9NPH5 whole entry, looked up): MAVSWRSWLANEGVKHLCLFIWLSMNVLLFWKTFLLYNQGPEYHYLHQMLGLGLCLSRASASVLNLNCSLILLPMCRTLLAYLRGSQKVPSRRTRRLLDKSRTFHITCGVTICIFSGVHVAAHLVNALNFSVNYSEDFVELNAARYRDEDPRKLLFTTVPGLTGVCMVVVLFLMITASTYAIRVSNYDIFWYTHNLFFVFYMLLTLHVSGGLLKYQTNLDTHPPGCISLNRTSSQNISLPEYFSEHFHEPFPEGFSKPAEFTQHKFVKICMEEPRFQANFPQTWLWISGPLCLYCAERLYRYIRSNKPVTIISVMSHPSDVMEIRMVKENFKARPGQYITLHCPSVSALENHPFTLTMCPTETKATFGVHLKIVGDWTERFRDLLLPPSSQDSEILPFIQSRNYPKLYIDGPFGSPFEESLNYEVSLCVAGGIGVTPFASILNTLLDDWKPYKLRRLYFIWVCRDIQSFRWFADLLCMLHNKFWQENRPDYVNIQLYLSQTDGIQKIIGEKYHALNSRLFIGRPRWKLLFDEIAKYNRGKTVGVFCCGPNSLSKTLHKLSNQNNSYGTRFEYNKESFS
NADPH oxidase 2 (Homo sapiens), sequence (P04839 whole entry, looked up): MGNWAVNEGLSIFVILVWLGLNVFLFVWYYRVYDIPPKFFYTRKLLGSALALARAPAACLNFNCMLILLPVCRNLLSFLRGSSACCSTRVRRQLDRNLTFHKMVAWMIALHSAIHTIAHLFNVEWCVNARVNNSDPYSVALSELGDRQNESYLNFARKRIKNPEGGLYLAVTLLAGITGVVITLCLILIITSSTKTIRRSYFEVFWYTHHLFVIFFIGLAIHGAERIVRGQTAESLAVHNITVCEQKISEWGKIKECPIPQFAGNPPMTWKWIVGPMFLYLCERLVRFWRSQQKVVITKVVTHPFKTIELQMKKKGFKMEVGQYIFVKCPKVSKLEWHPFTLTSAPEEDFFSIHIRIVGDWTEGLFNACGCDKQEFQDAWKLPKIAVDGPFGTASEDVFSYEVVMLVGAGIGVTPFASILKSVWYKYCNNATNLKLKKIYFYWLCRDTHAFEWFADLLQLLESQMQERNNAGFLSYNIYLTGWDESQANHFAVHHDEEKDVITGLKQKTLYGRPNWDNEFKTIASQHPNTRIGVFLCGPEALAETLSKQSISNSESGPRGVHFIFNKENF
Streptavidin (Streptomyces avidinii), sequence (P22629 whole entry, looked up): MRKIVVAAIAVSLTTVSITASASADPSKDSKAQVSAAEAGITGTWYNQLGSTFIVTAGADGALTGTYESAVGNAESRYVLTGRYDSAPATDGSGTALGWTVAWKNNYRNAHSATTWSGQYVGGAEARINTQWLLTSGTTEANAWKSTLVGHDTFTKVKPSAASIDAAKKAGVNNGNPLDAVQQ
Torsin-1A (Homo sapiens), sequence (O14656 whole entry, looked up): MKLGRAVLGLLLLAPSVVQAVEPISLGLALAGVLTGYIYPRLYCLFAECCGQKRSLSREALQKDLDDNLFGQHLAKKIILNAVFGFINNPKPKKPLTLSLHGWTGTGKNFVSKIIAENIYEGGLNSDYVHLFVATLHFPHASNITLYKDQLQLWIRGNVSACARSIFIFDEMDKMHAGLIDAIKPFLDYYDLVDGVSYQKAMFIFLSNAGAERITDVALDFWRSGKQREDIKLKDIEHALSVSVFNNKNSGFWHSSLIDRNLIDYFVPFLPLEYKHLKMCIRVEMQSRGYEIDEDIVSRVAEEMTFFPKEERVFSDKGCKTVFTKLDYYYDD

Take `C=CCNC(=O)[C@H]1[C@@H]2C(=O)O[C@@H](c3ccccc3)[C@@H](c3ccccc3)N2[C@@H](c2ccc(O)cc2)[C@]12C(=O)Nc1ccc(C#CCNC(N)=O)cc12`: the composite z-score was -0.261 in test [1]; -0.96 in test [5]; 0.468 in test [6]; -0.109 with Torsin-1A (Homo sapiens) [7]; 0.0926 with Torsin-1A (Homo sapiens) [8]; 0.103 in test [9]. In test [11], the composite z-score was found to be 0.599. Also, the z-score in [2] is -0.23 (inactive); in [3] it was -0.594 (inactive); in test [4], -0.759 (inactive); in test [10] it was 1.86 (inactive); in [12], 1.7 (inactive); in test [13], 1.29 (inactive). The z-score in test [14] was 0.682 (inactive); in test [15], 0.506 (inactive); in test [16], 0.583; in [17], 1.19 (inactive); in [18], -0.188 (inactive); in [19], 0.1.

For the compound `CC(=O)Nc1ccc([C@H]2[C@H](C)CC[C@H]3C(=O)N4[C@@H](CC[C@@H](C)[C@@H]4c4ccc(NC(C)=O)cc4)C(=O)N32)cc1`, the composite z-score in [1] is 0.165; in test [5] it was 0.627; in [6] it was 0.0275; with Torsin-1A (Homo sapiens) [7] it was 1.17; with Torsin-1A (Homo sapiens) [8], 0.283; in [9] it was 1.34. In [11], this compound returned a composite z-score of -0.045. Further, the z-score in [2] was -0.446 (inactive); in [3], 3.09 (inactive); in [4] it was -0.876 (inactive); in test [10], -0.929 (inactive); in test [12], 1.91 (inactive); in [13], 0.586 (inactive). Also, the z-score is 0.699 (inactive) in test [14]; 0.32 (inactive) in test [15]; -0.164 in test [16]; 0.0427 (inactive) in [17]; 1.25 (inactive) in test [18]; 0.198 in [19].

Take `C=CC(=O)O[C@@H](Cc1ccccc1)[C@H]1C2C=CCCC=C2CN1Cc1cccc(Cl)c1` (stereo not given in full): the composite z-score in test [1] was -0.172; in [5], -0.575; in test [6], -0.082; with Torsin-1A (Homo sapiens) [7], -0.471; with Torsin-1A (Homo sapiens) [8] it was 0.393; in test [9] it was -0.0211. For the same compound, the composite z-score in test [11] was -0.378. Besides, the z-score in test [2] was -0.904 (inactive); in [3], 1.03 (inactive); in test [4], -0.678 (inactive); in [10], 3.24 (inactive); in test [12], 1.35 (inactive); in [13] it was 0.893 (inactive). Also, the z-score is 0.781 (inactive) in test [14]; 0.182 (inactive) in [15]; 0.711 in test [16]; -0.192 (inactive) in test [17]; 0.758 (inactive) in test [18]; 0.467 in test [19].

With `CCOC(=O)C[C@H]1[C@H](OC(=O)Cc2ccc3c(c2)OCO3)[C@@H](NC(=O)CC(C)C)c2cc(OCCCO)ccc2N1C(=O)c1ccccc1`, the composite z-score is 0.416 in [1]; -0.195 in [5]; 0.126 in test [6]; -0.155 with Torsin-1A (Homo sapiens) [7]; 0.287 in the test with Torsin-1A (Homo sapiens) [8]; 0.526 in test [9]. In test [11], this compound gave a composite z-score of 0.0698. Further, the z-score in test [2] was -0.957 (inactive); in test [3] it was 0.162 (inactive); in test [4], -1.48 (inactive); in test [10], 2.39 (inactive); in test [12], 0.4 (inactive); in test [13] it was -1.02 (inactive). In addition, the z-score in [14] is -0.462 (inactive); in test [15], -1.5 (inactive); in test [16] it was 0.622; in test [17] it was 0.337 (inactive); in test [18], 0.52 (inactive); in test [19] it was 0.47.

Consider `CCCCO[C@H]1C[C@H]2C(Br)=C[C@@]1(CO)C(=O)[C@]21CO1`, for which the composite z-score in [1] was -0.112; in test [5], -0.0819; in test [6] it was 0.0714; in the test with Torsin-1A (Homo sapiens) [7], 0.0005; with Torsin-1A (Homo sapiens) [8] it was 0.281; in [9] it was 0.536. In test [11], this compound returned a composite z-score of -0.198. For the same compound, the z-score in [2] is -0.483 (inactive); in test [3] it was 0.577 (inactive); in test [4], -0.67 (inactive); in test [10], 2.71 (inactive); in [12] it was -0.789 (inactive); in test [13], -1 (inactive). In addition, the z-score in test [14] was -0.269 (inactive); in [15], -2.44 (inactive); in test [16], 1.69; in [17] it was -0.446 (inactive); in test [18] it was 0.493 (inactive); in test [19], 0.178.
